# Tested on: T1, NIM1
# T1 construct: gene MGC42105
# Details: concentration: 1 μM, replicates: in singlicate; n = 1
# 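Also: KINOMEscan kinase panel screen.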
row,SMILES,%Inh
1,Cc1cccc(-c2nc(-c3ccc(S(C)(=O)=O)cc3)sc2-c2ccncc2)c1,0%
2,Nc1nc(-c2ccc3c(N)n[nH]c3c2)cc(N2CCCC2)n1 [GSK2227430],0%
3,NCC(NC(=O)c1cc(-c2cn[nH]c2)c(-c2ccnc3[nH]ccc23)s1)c1ccccc1.O=C(O)C(F)(F)F.O=C(O)C(F)(F)F (stereo not drawn) [GSK1325775],38%
4,Cc1c(Cn2c(C)nn3c(=O)cc(N4CCOC(C)C4)nc23)cccc1C(F)(F)F (stereo not drawn) [GSK2344444],3%
5,O=C(Nc1cccc(-c2nn3ncccc3c2-c2ccnc(Nc3cccc(C(F)(F)F)c3)n2)c1)c1c(F)cccc1F [GSK299495],25%
6,N#Cc1c(N2CCOCC2)sc(-c2ccn[nH]2)c1-c1ccc(Cl)cc1,54%
7,CCc1nc(-c2cccc(C)c2)c(-c2ccnc(NCc3ccccc3)c2)s1,0%
8,Nc1nccc(-c2c(-c3ccc(F)cc3)ncn2C2CCN(CC(F)(F)F)CC2)n1 [SB-236560],50%
9,CC(=O)Nc1ccc(COc2ccc(Nc3ccnc4cc(-c5ccccn5)ccc34)cc2)cc1.Cl [GW440148],23%
10,O=C(NCCCN1CCOCC1)c1cccc(Nc2nccc(Nc3ccc(Oc4ccccc4)cc3)n2)c1 [GW663929],28%
11,COc1cc2c(cc1OCCN1CCN(C)CC1)ncc1c3ccc(C#N)cc3[nH]c21,64%
12,COc1ccc(Nc2ncc(C#N)c(Nc3ccccc3C(N)=O)n2)cc1N1CCN(C)CC1.Cl [GSK1558669],99.9%

# From PMC5540273 (PLoS ONE, 2017)
